# The list is not random: actives were taken first. Their share in the collection is about 3.4%.
# FBW7 act – activators of human E3 ligase FBW7; Q969H0; AlphaScreen FBW7–phospho-cyclin E peptide binding, activator screen; normalized activity (activation), % at 26.1 µM; 650,000 compounds, 0.13% hits; AID 1259310; in the data active means normalized activity above about 1.9%;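 further: purified mutant Fbw7 with reduced substrate affinity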
# TEAD-YAP inh – TEAD-YAP interaction inhibition | HEK-TIYL cells, TEAD-Gal4/YAP UAS-luciferase luminescence | inhibition, % at 9.12 µM | 640,000 compounds, 1.4% hits | AID 1259422; in the data active means inhibition above about 32%;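 further: 0% = median of test compound wells and 100% = reference inhibitor wells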
# MITF inh – blocks human microphthalmia-associated transcription factor | AlphaScreen MITF homodimerization, bead proximity signal | 650,000 compounds, 0.91% hits | O75030 | inhibition, % at 2.6 µM; in the data active means inhibition above about 50%;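 further: 0% = vehicle wells with protein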
# GPR151 activ – human GPR151 activation; AID 1508602; 650,000 compounds, 1% hits; Q8TDV0; PathHunter beta-arrestin GPR151 cells, luminescence; activation, % at 11.2 µM; in the data active means activation above about 4.9%;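 further: 0% = median of compound wells and 100% = cells with positive control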
# Target sequence (Q8TDV0 whole entry, looked up): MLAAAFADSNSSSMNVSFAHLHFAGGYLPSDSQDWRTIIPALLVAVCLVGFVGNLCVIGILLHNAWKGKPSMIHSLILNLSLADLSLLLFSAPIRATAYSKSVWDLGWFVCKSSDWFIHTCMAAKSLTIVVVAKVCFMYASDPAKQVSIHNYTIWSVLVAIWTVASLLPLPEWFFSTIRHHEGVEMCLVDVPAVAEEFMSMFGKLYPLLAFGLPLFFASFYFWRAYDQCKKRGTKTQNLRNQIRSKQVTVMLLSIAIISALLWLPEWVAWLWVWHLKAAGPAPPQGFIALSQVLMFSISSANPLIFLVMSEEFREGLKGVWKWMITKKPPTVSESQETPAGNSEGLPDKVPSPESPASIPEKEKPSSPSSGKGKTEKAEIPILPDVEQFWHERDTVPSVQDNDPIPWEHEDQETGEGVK
# GPR151 conf act – human GPR151 activation, confirmation screen. shares compounds with GPR151 activ. GPR151 PathHunter beta-arrestin cells, luminescence, 90 min; % of EA-reagent control over plate median. activation, % at 11.2 µM. 6,700 tested, under 10 active. AID 1508609;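 active means mean percent activation across replicates above the confirmation screen cutoff of 4.91%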
# GPR119 ag – activates human GPR119 in a GPR151 counter-screen | shares compounds with GPR151 activ | GPR119 PathHunter beta-arrestin cells, luminescence, 90 min; 0 = compound-well median, 100 = enzyme-acceptor control | activation, % at 11.2 µM | 6,700 compounds, 0.3% hits | AID 1508611;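 active means mean percent activation in the counterscreen above 29.09%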;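 further: counterscreen on off-target GPR119 to flag nonselective hits from the GPR151 activator screen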
# Numbers without * were called inactive; · = not tested or not shown.
SMILES,FBW7 act,TEAD-YAP inh,MITF inh,GPR151 activ,GPR151 conf act,GPR119 ag
COc1ccc(C2C(C(N)=O)=C(C)Nc3ncnn32)cc1OC (centres undefined),0.0,-2.7,3.1,5.1*,1.0,10.2
O=C(Nc1cccc(C(F)(F)F)c1)N1CCC(CN2CCCCC2)CC1,-0.1,-1.6,1.7,-1.3,·,·
COC(=O)CCC(=O)OC1(C)C(=O)C=C2C=C(C3CC3)OC=C2C1=O (centres undefined),0.1,·,17.3,5.8*,-0.1,9.1
COCCOC(=O)c1c(C)oc2c1cc(NS(=O)(=O)c1ccc(C)cc1C)c1ccccc12,-0.1,0.5,8.2,0.6,·,·
Cc1ccccc1CN1CCC(CN)CC1,-0.1,11.3,-3.6,-0.2,·,·
CCN(CCN(C)C)Cc1cc(OC)c(OC)cc1[N+](=O)[O-],0.1,-5.3,24.2,5.3*,-0.1,-6.0
O=C(Cn1ncc2c(=O)oc3ccccc3c21)Nc1ccc(F)c(Cl)c1,1.5,-10.1,15.8,-0.5,·,·
CN(C)CCC(=O)N1c2ccccc2Sc2ccc(Cl)cc21,0.3,-12.3,4.8,-1.1,·,·
CCc1ccc(OCC(=O)NCc2cccs2)cc1,-0.1,-21.9,0.8,-0.2,·,·
COc1ccc(Cl)cc1N1C(=O)C2CC(C)=C(C)CC2C1=O (centres undefined),-0.1,14.9,-5.3,6.8*,-0.4,-5.8
Cc1cc(NCc2cccc(C(F)(F)F)c2)nc(Nc2ccc(C(F)(F)F)cc2)n1,0.1,10.0,-3.5,0.4,·,·
N#C/C(=C\c1ccc(-c2ccccc2C(=O)O)o1)C(=O)Nc1ccccc1,-0.2,-29.5,-2.8,8.2*,-0.6,0.4
COc1cccc(N2CC(C(=O)NCCc3ccsc3)CC2=O)c1 (centres undefined),-0.1,7.1,1.4,5.5*,-1.1,-13.8
O=C(NCc1ccncc1)c1ccc(OC2CCN(C3CCSCC3)CC2)cc1,0.0,-0.3,5.4,0.4,·,·
CC(C)(C)CN1CCNC(=O)C1CC(=O)NC1CCCCCCC1 (centres undefined),0.1,-13.4,10.6,11.3*,-0.8,-3.8
CC(C)CCNC(=O)C1CC(=O)N(C2CCCCCC2)C1 (centres undefined),0.0,0.2,0.6,10.3*,0.3,2.0
CCn1c(COc2cccc(C)c2)nnc1SCC(=O)Nc1cccc(C(=O)O)c1,-0.1,0.1,4.0,6.3*,0.4,3.3
CCOC(=O)COn1c(=O)c(-c2ccc(Oc3ccccc3)cc2)[n+]([O-])c2ccccc21,-0.2,-11.8,-10.2,5.3*,-0.2,-6.3
N#CCCN1CCC2(CC1)NCCc1c2[nH]c2ccc(OCc3ccccc3)cc12,-1.3,-20.8,7.6,-0.4,·,·
COc1ccc(OC(C)C(=O)Nc2cc(Cl)ccc2C)cc1 (centres undefined),1.2,15.2,6.4,9.3*,-0.8,-4.2
CC(C)[C@H](CO)n1c(=O)[nH]c2ncc(-c3ccccc3)nc21,-0.6,3.4,-12.1,0.1,·,·
CC1=CCC2C(=O)N(C(C)c3ccccc3)C(=O)C2C1 (centres undefined),0.0,1.0,-6.6,7.5*,-1.2,-6.7
COCCCNc1nc2nonc2nc1N(C)Cc1ccccn1,0.1,-5.7,-8.7,-0.3,·,·
CCCCC[C@H](O)/C=C/C1=C(C/C=C\CCCC(=O)O)C(=O)CC1,·,·,-4.8,9.3*,-0.1,-8.8
CCOC(=O)c1c(C)[nH]c(C(=O)C(C)Nc2cc(NC(C)=O)ccc2OC)c1C (centres undefined),-0.1,1.4,0.9,-1.8,·,·
SMILES,FBW7 act,TEAD-YAP inh,MITF inh,GPR151 activ,GPR151 conf act,GPR119 ag
CCCOc1ccc(N2C(=O)CC(NCC34CC5CC(CC(C5)C3)C4)C2=O)cc1 (centres undefined),0.0,5.5,1.4,5.2*,-0.7,-10.7
CC(=O)NCCc1nc2ccccc2n1CCCOc1cc(C)ccc1C(C)C,-0.1,27.4,-0.5,3.9,·,·
Nc1nc(Nc2ccccc2)cc(-c2ccccc2)n1,-0.1,2.4,5.1,-1.1,·,·
COc1ccc(-c2csc3ncnc(SCc4c(C)noc4C)c23)cc1,0.4,-3.2,-16.3,8.1*,-0.5,-4.3
Cc1cc(NCCCN2CCCC2=O)n2ncnc2n1,1.5,11.6,16.6,0.0,·,·
O=c1c2c3c(sc2nc2c4ccccc4c4nnnn4n12)CCCC3,0.0,3.3,5.2,1.6,·,·
COC(=O)c1ccccc1S(=O)(=O)C1CCN(C(=O)Nc2ccc(F)cc2F)CC1,0.0,-4.3,7.4,5.0*,-1.6,-13.4
Cn1c(=O)c2c(nc(-n3ccnc3)n2Cc2ccc([N+](=O)[O-])cc2)n(C)c1=O,0.3,-1.3,15.8,5.0*,0.8,22.0
COc1ccc(N2C3=C(C(=O)CC(C)(C)C3)C(c3ccccc3)C3=C2c2ccccc2C3=O)cc1 (centres undefined),0.0,-6.4,-8.0,5.6*,0.2,-5.0
COc1cc(C#N)c(NC(=S)N2CCCC2)cc1OC,0.1,-1.1,6.7,5.4*,-1.0,-2.8
CCOC(=O)C1C(=O)CC(C)(O)C(C(=O)OCC)C1c1cccnc1 (centres undefined),0.0,-8.8,-2.9,5.0*,0.4,4.4
O=c1c2c(-c3ccccc3)csc2ncn1Cc1ccccc1,0.0,10.3,1.4,-0.6,·,·
N#C/C(=C\c1ccc(-c2ccccc2C#N)o1)C(N)=S,0.0,1.2,-0.2,6.0*,0.1,1.5
CCOC(=O)c1ccc(NC(=O)CC2COc3ccccc3O2)cc1 (centres undefined),-0.1,7.9,5.6,5.8*,0.7,1.1
CC(C)[C@@H](CO)Nc1ccnc2c(-c3ccoc3)cnn12,0.1,-3.3,-3.2,0.2,·,·
COC(=O)CN1C(=O)COc2cc(S(=O)(=O)N3CCCCCC3)ccc21,0.0,1.6,6.9,5.8*,-0.7,-14.8
CCCCCCOC(=O)Nc1nnc(CCC)s1,-0.1,-0.2,17.6,11.6*,-0.4,-4.6
O=C(NCc1ccc(Cl)cc1)C1CCC(Cn2c(=S)[nH]c3ccsc3c2=O)CC1 (centres undefined),-0.1,-4.1,5.7,7.0*,0.6,14.1
CC(=O)Nc1cccc(NC(C)=C(C#N)C#N)c1,-0.1,2.2,-1.6,5.2*,0.6,3.5
COc1ccccc1CN1CCNC(=O)C1CC(=O)NC(C)(C)CO (centres undefined),-0.1,2.8,-8.6,-0.1,·,·
CC(=O)Nc1ccc(S(=O)(=O)Nc2ccccc2C(C)C)cc1,-0.1,4.4,5.5,5.9*,0.1,-13.8
COc1cc(/C=C2/NC(=O)N(Cc3ccccc3F)C2=O)cc(Cl)c1OC,0.1,-2.6,7.7,0.6,·,·
CSc1ncc(CN2CCC(Oc3cccc(C(=O)N4CCCC4)c3)CC2)cn1,0.0,-4.3,2.8,1.1,·,·
Fc1ccccc1N1CCN(Cc2cccnc2)CC1,-0.1,6.9,45.6,-0.1,·,·
